High-throughput results from PubChem BioAssay.
D1 antag: antagonists of human D1 dopamine receptor | P21728 | activity change, negative = inhibition, % at 10 µM | HEK293 TREx D1 cells, calcium flux, dopamine EC80; hits give low values | hit rate 3.2% among 360,000 | AID 504652; in the data active = activity change below about -30%; note: % is set by controls: 0 for no effect and ±100 for the full control effect
Target sequence (P21728 whole entry, looked up): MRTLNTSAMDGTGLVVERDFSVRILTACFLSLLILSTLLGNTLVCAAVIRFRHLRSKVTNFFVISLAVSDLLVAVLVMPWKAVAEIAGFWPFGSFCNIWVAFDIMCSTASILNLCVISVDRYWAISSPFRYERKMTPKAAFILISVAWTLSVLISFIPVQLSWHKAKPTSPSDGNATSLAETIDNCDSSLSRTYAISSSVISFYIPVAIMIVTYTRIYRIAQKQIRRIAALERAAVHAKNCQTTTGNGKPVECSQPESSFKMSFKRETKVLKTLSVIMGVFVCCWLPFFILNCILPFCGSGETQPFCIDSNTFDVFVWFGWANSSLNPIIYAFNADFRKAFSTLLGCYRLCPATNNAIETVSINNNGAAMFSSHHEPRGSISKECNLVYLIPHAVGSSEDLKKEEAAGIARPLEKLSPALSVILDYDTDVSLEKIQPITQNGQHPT
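Allosteric or orthosteric antagonism assessed as attenuation of the calcium response to EC80 dopamine, added 180 s after compound, in induced HEK293 Trex D1 cells loaded with no-wash calcium dye.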
TRHR ag: agonists of human TRH receptor. P34981. TRHR cells, calcium flux fluo-8, FDSS agonist mode. activation, % at 2 µM. hit rate 0.18% among 360,000. AID 493084; note: 0% is about no effect
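Steps: seed TRHR cells overnight; add fluo-8 no-wash Ca dye, RT 30 min–1.5 h; record 10 s baseline; pin-transfer compounds; monitor fluorescence 1 cycle/s for the agonist window. Calcium increases flag candidate agonists.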
TRHR enhancer: allosterically enhances the human TRH receptor. P34981. enhancement, % at 2 µM. hit rate 0.66% among 360,000. TRHR cells, fluo-8 calcium fluorescence, EC20 TRH enhancement; in the data active = enhancement above about 30%; note: 0% is about no effect
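TRHR-expressing cells loaded with fluo-8 calcium dye were read kinetically (ex 480/em 530) during compound addition, then stimulated with an EC20 of TRH (10 nM final). Enhancement of the Gq-mediated intracellular calcium response was scored.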
D1 potentiator: potentiators of human D1 dopamine receptor; P21728; HEK293 TREx D1 cells, calcium flux, dopamine EC20 potentiation; potentiation, % at 10 µM; hit rate 0.036% among 360,000; AID 504651; in the data active = potentiation above about 30%; note: 0% is about no effect
D1 agonist: agonists of human D1 dopamine receptor; AID 504660; P21728; activation, % at 2 µM; hit rate 1% among 360,000; HEK293 T-REx D1 cells, calcium flux, agonist mode; note: 0% is about no effect
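Agonism was scored from calcium flux recorded over 180 s (1 read/s) after pintool compound addition, following a 10-cycle baseline. Cells were inducible force-coupled HEK293 TREx D1, plated overnight at 30 C and loaded with no-wash calcium dye.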
* hit, by the source's call; nt = not tested or not shown; ! = not active in a repeat. Compounds with a hit are over-represented: about 4.7% of the library has one in this group of screens. Cut-off read from the data, not from the text of the source, unless noted: active = activation above about 30%; inactive = the rest.

SMILES	D1 antag	TRHR ag	TRHR enhancer	D1 potentiator	D1 agonist
CN(C)S(=O)(=O)c1ccc(NC(=O)COC(=O)C2COc3ccccc3O2)cc1 (stereo not drawn)	-94*	0	-4	-4	1
CCc1ccc(OCCOCC(O)CN2CCN(Cc3ccc(Cl)cc3)CC2)cc1 (stereo not drawn)	-36*	1	4	-4	40*
CC1=C(C(=O)OCC(Cl)(Cl)Cl)N2C(=O)C(NC(=O)Cc3ccccc3)C2SC1 (stereo not drawn)	-34*	-1	4	-10	26
CC1CCN(CCCNC(=O)c2ccc3c(=O)n(CCc4ccccc4)c(=O)[nH]c3c2)CC1	-42*	-2	-3	-1	3
COc1ccc(C(=O)c2oc3ccccc3c2NC(=O)COc2ccccc2)cc1	2	1	1	0	3
Cc1cnc(C(=O)OCC(=O)Nc2ccc(C)c(S(=O)(=O)N3CCCCCC3)c2)cn1	12	0	33*	-2	1
COc1ccc(C(CC(=O)O)c2ccc3c(c2)OCO3)cc1 (stereo not drawn)	-14	0	-1	-5	3
CC(=O)Nc1ccc(NC(=O)c2ccc3c(c2)N(Cc2cccc(Cl)c2)C(=O)c2ccccc2S3(=O)=O)cc1	8	-2	3	-3	10
CCNc1ccccc1CP(=O)(c1ccccc1)c1ccccc1O (stereo not drawn)	-1	18	5	-6	35*
CCOC(=O)NC(NC(=S)Nc1ccc(OC)cc1)C(Cl)(Cl)Cl (stereo not drawn)	-34*	-1	-6	-10	2
CSC1=NC(C)(C)CC2(C)Nc3ccccc3N12 (stereo not drawn)	-32*	0	0	1	0
Cc1nnc2n(-c3ccccc3)c(=O)c3c4c(sc3n12)COC(C)(C)C4	-7	-1	25	-3	3
O=C(CCCCn1c(=O)c2ccccc2n(CC(=O)Nc2cccc(F)c2)c1=O)NCc1ccccc1Cl	-19	0	-8	0	33*
O=C(NCCc1nc2ccccc2[nH]1)/C(=C/c1ccco1)NC(=O)c1ccc(Br)o1	-6	0	-27	-1	1
COc1cc(OC)cc(C(=O)NCCn2ccc3ccccc32)c1	-16	-1	-3	-5	3
O=C(CCCN1C(=O)C(c2ccccc2)Oc2cccnc21)Nc1cccc(F)c1 (stereo not drawn)	-44*	-1	-9	-7	2
COc1ccc(NS(=O)(=O)c2cc(NC(=O)c3cccs3)ccc2N2CCOCC2)cc1	-8	0	18	3	2
CCc1ccccc1NC(=O)Cn1nc(C(F)(F)F)c2c1CCCC2	2	-1	4	0	1
COc1ccc(NC(=O)CCNS(=O)(=O)c2ccc3c(c2)CCCC(=O)N3)cc1	-13	1	-24	4	1
Cc1nc(N)c(Cc2ccccc2F)c(N)n1	-35*	0	-3	-1	4
O=C(CCSCCC(=O)Nc1c(F)c(F)c(F)c(F)c1F)Nc1c(F)c(F)c(F)c(F)c1F	-30	0	-8	-9	13
O=S(=O)(NCc1ccccc1)c1ccc(-c2cnc(C3CC3)o2)cc1	-38*!	0	2	-5	9
Cn1cnc(C(=O)N2CCN(c3ccccc3)CC2)c1C(=O)N1CCN(c2ccccc2)CC1	-39*	0	-8	-2	-1
O=C(Nc1ccc2ccccc2n1)c1ccc(Cl)cc1	-22	-2	4	1	10
CCS(=O)(=O)N1CC(=O)N(c2cccc(C)c2C)C(C)(C(=O)NC2CCCCCC2)C1 (stereo not drawn)	4	0	-14	1	-1
SMILES	D1 antag	TRHR ag	TRHR enhancer	D1 potentiator	D1 agonist
COc1cccc(CN(C(=O)c2ccccc2)C2CCS(=O)(=O)C2)c1 (stereo not drawn)	-35*	0	-7	-11	1
O=C(Nc1ccncc1)c1ccc(Cl)c(S(=O)(=O)N2CCCCC2)c1	-39*	0	6	-8	18
Cc1cc(C)cc(Nc2cc(C(=O)NC3CCC(C)CC3)c3ccccc3n2)c1 (stereo not drawn)	8	0	33*	-2	2
CN1CCN(NC(=O)c2ccc(Cl)c(S(=O)(=O)Nc3ccc(Cl)cc3)c2)CC1	-38*	0	-4	-17	2
Cc1onc(-c2ccccc2)c1C(=O)NNC(=S)NC(=O)c1ccc(Cl)cc1Cl	58	35*	2	16	308*
CC(C(=O)NC1CCCC1)N1CCN(S(=O)(=O)c2ccc(C(C)(C)C)cc2)CC1 (stereo not drawn)	6	0	-9	-2	-1
S=c1[nH]c(-c2ccc(Br)cc2)cn1CCc1ccccc1	-90*	0	9	-6	4
CCCn1c(C)cc(C(=O)CSc2nc3nc(C)cc(C)n3n2)c1C	-49*	0	4	-6	2
CCOC(=O)COc1ccccc1/C=C\[N+](=O)[O-]	-86*	7	0	-11	0
COc1ccccc1CNS(=O)(=O)c1ccc2c(c1)CC(C)N2C(C)=O (stereo not drawn)	-8	1	-7	-2	15
Cc1ccc(-n2c(CCc3ccccc3)n[nH]c2=S)cc1C	-2	0	31*	-2	0
N#CC1=C(N)S[C@@H](C(=O)c2ccc(F)cc2)[C@@H]1c1cccs1	-43*	1	3	-8	3
Cc1ccccc1C(=O)Nc1nnc2n1CCS2	1	0	-1	-1	1
Cc1cc(N(C)Cc2ccccc2)n2nc(-c3ccc(C(C)(C)C)cc3)nc2n1	7	0	4	5	3
COc1ccc(S(=O)(=O)N2CCC(C(=O)NC3CCCCC3)CC2)cc1C	0	-1	14	-3	0
Cc1ccc(S(=O)(=O)N(C)c2cc(S(=O)(=O)N3CCOCC3)c(C)cc2C)cc1	-3	-1	-6	7	4
COc1ccc(-c2nnc(SCC(=O)Nc3ccc(C)cc3)n2C)cc1	-90*	0	-1	0	0
Cc1cccc(OCCCCCn2ccnc2)c1C	3	-1	3	-6	46*
Cc1ccc(OCc2cc(C(=O)N3CCN(C)C[C@@H]3c3ccccc3)no2)cc1C	-31*	1	-3	-2	9
Cc1ccccc1Cn1c(=O)n(Cc2ccco2)c(=O)c2sc3ccccc3c21	15	0	-5	2	2
S=C(NCc1ccco1)N1CCOCC1	-11	0	0	-4	2
COC(=O)c1c(C)[nH]c(C(=O)C(C)OC(=O)C2CC(=O)N(c3ccc(C)cc3)C2)c1C (stereo not drawn)	-1	0	-5	nt	26
CC(=O)N1N=C(c2ccc(Cl)cc2)OC1c1ccc(C(C)C)cc1 (stereo not drawn)	-19	2	-1	-2	4
COc1ccc(CNCCNC(=O)c2nonc2N)cc1OC	8	0	-3	-7	-1
